TDP1 cell CPT – growth inhibition of DT40 Tdp1-/-;hTDP1 cells with camptothecin (screen for TDP1 inhibitors); 12% of 420,000 active; Potency, µM (titrated, usually from 46.2 µM), inactives show top-dose activity change, negative = growth inhibition, usual class: inhibitors; chicken DT40 Tdp1-/-;hTDP1 cells + 20 nM CPT, ATP luminescence, 48 h; note: potency is the fitted concentration of half-maximal effect; nearly all actives have a fitted effect of over 55% in size
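Cell growth measured by CellTiter-Glo luminescence after a minimum 48 h, 37 C compound exposure with 20 nM CPT in Tdp1-knockout DT40 cells stably expressing hTDP1, seeded 400/well; qHTS titration format.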
IL-1B inflam inh – inflammasome signaling inhibition, IL-1 beta readout | activity change, % at 57.5 µM | THP-1 LPS/ATP IL-1B secretion, AlphaLISA, 16 h; hits give low values | 4.7% of 360,000 active; in the data active = activity change below about -50%; inconclusive = mostly about -30% to -49%
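Secreted IL-1B measured by AlphaLISA bead assay after 16 h compound exposure of THP-1 cells; compounds (final up to 57.5 uM) added 1 h before LPS (250 ng/mL) and ATP (1.25 mM) stimulation; lower signal means less secretion.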
ELG1 DNA repair – blocks ELG1-dependent DNA repair in HEK293T cells; HEK293T ELG1-luciferase reporter, luminescence, 16 h; DNA damage induced by 5-fluorouridine; Potency, µM (titrated, usually from 46.1 µM), for inactives: top-dose activity change, negative = inhibition, usual class: inhibitors; 2.3% of 330,000 active; note: potency is the fitted concentration of half-maximal effect; nearly all actives have a fitted effect of over 55% in size
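DMSO vehicle served as the neutral condition. Each well held 2,000 cells given 5-fluorouridine plus compound; after 16 hr at 37 °C/5% CO2, ONE-Glo was added and luciferase measured 30 min later.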
HT1080 IDH1KD tx – kills HT-1080 cells with IDH1 knockdown | 2% of 360,000 active | HT-1080 IDH1 knockdown viability, ATP luminescence, 48 h | Potency, µM (highest dose often 46.1 µM), for inactives: at the highest dose activity, negative = toxicity, usual class: cytotoxic | AID 686971;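 note: potency is the fitted concentration of half-maximal effect; 0% = DMSO wells and -100% = cell-free medium wells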
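CellTiter-Glo luminescence after 48 h compound exposure at 37 degrees C of IDH1-knockdown HT-1080 cells in 5% FBS RPMI. %Activity scaled between DMSO wells and cell-free media wells, with curves fitted and assigned curve classes.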
TDP1 cell noCPT – qHTS for Inhibitors of human tyrosyl-DNA phosphodiesterase 1 (TDP1): qHTS in cells in absence of CPT. DT40 Tdp1-/- hTDP1 cells, no CPT, ATP luminescence, 48 h. Potency, µM (highest dose often 46.2 µM), without a hit: at the top dose activity change, negative = growth inhibition, most hits filed as inhibitors. 15% of 420,000 active. AID 686978, 2013; note: potency is the fitted concentration of half-maximal effect; nearly all actives have a fitted effect of over 55% in size
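Compound effects on proliferation are scored in DT40 Tdp1-/-;hTDP1 cells in the absence of CPT. ATP levels (CellTiter-Glo luminescence) are recorded after a ≥48 hr, 37 °C incubation.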
HT1080NT lethal – kills 2HG-producing HT-1080-NT fibrosarcoma cells. HT-1080-NT fibrosarcoma viability, CellTiter-Glo ATP luminescence, 48 h. Potency, µM (doses to about 46.1 µM), inactives show at the highest dose activity, negative = less viability, actives largely listed as cytotoxic. 1.6% of 360,000 active;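 note: NT is the 2HG producing partner of a matched IDH1 knockdown line; potency is the fitted concentration of half-maximal effect; 0% = DMSO-treated cells and -100% = media-only wells without cells; nearly all actives have a fitted effect of over 55% in size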
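Toxicity toward the 2HG-producing NT line was scored as %Activity, normalised to DMSO and no-cell wells, from CellTiter-Glo luminescence after 48 hours' treatment.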
* marks the source's active call; other numbers are inactive results; [ ] = another dose, or the depositor's remark. Sampled rows, rich in hits. Any-hit rate of the full collection: about 19%. Unless noted, calls come from the whole dose curve; as a rule, active = well fitted curve in the direction sought with a large enough effect; inconclusive = small, poorly fitted or top-dose-only effect, or another doubt; inactive = no such curve, though single readings can be large; an effect the other way counts as inactive or inconclusive. Unless noted, % is set by controls: 0 for no effect and ±100 for the full control effect.

For O=C(NNC(=O)c1cccnc1SCc1cccc([N+](=O)[O-])c1)c1ccccn1 the results were TDP1 cell CPT 4.6µM*, IL-1B inflam inh 35, ELG1 DNA repair inconclusive, HT1080 IDH1KD tx inconclusive, TDP1 cell noCPT 2.6µM* and HT1080NT lethal inconclusive.
For COc1ccc(CNC(=O)c2cnc3sc(N4CCC(C)CC4)nn3c2=O)c(OC)c1 the results were TDP1 cell CPT -17% and TDP1 cell noCPT -1%.
For CC(C)C(=O)N1CCC1(C)C(=O)Nc1nc2ccccc2[nH]1 (stereo not given) the results were TDP1 cell CPT -1%, IL-1B inflam inh 29, HT1080 IDH1KD tx 2%, TDP1 cell noCPT 5% and HT1080NT lethal 19%.
Screening CCc1cccc(NC(=O)C2CCCN2S(=O)(=O)c2ccc3nc(-c4ccccc4)[nH]c3c2)c1 (stereo not given) returned TDP1 cell CPT 7.3µM* and TDP1 cell noCPT 8.2µM*.
`CC(C)(C)N(Cc1ccccc1)C(=O)CCc1ccccc1` gave TDP1 cell CPT inconclusive, IL-1B inflam inh 0, ELG1 DNA repair inconclusive, HT1080 IDH1KD tx 0%, TDP1 cell noCPT inconclusive and HT1080NT lethal -2%.
`CCCC(=O)Nc1ccc(C(=O)N/N=C/c2ccc([N+](=O)[O-])o2)cc1` gave TDP1 cell CPT 15µM*, IL-1B inflam inh 17, ELG1 DNA repair inconclusive, HT1080 IDH1KD tx 13µM*, TDP1 cell noCPT 9.2µM* and HT1080NT lethal 12µM*.
`O=C(NCCO)C(=O)NCC1OCCCN1S(=O)(=O)c1ccc2c(c1)OCCO2` (stereo not given) gave TDP1 cell CPT -1%, IL-1B inflam inh 4, ELG1 DNA repair -4%, HT1080 IDH1KD tx 10%, TDP1 cell noCPT -9% and HT1080NT lethal 12%.
Cc1cc(C)c2nccc(C)c2c1 was read as TDP1 cell CPT -12% and TDP1 cell noCPT 3%.
Screening Cc1nc(-c2ccc(S(=O)(=O)N3CCN(c4cccc(C(F)(F)F)c4)CC3)cc2)co1 returned TDP1 cell CPT inconclusive and TDP1 cell noCPT 18µM*.
For C[C@@H]1COC(=O)[C@H](CC(=O)OC(C)(C)C)C/C=C\C[C@@H](CC(=O)NCCO)C(=O)N1 the results were TDP1 cell CPT -18%, IL-1B inflam inh 16, ELG1 DNA repair 28%, HT1080 IDH1KD tx 12%, TDP1 cell noCPT -13% and HT1080NT lethal 16%.
`CCOc1ccc(CCNC(=O)Cn2nc(C)c3c(C)n(-c4ccccc4)nc3c2=O)cc1` gave TDP1 cell CPT -4%, IL-1B inflam inh -4, ELG1 DNA repair -5%, HT1080 IDH1KD tx -10%, TDP1 cell noCPT -2% and HT1080NT lethal -3%.
Screening Cc1cccc(C)c1NC(=O)C(c1ccccc1)n1c(=O)c(-c2ccccc2)nc2ccccc21 (stereo not given) returned TDP1 cell CPT inconclusive, IL-1B inflam inh -24, HT1080 IDH1KD tx -16%, TDP1 cell noCPT 16µM* and HT1080NT lethal -16%.
Screening Cc1ccc(N(CC(=O)NCCc2ccc(Cl)cc2)S(=O)(=O)c2c(C)noc2C)cc1 returned TDP1 cell CPT 23µM*, IL-1B inflam inh -2, ELG1 DNA repair -1%, HT1080 IDH1KD tx -5%, TDP1 cell noCPT 15µM* and HT1080NT lethal 0%.
`O=C(Nc1cc(S(=O)(=O)N2CCOCC2)ccc1N1CCOCC1)c1cccs1` gave TDP1 cell CPT -23%, IL-1B inflam inh -6, ELG1 DNA repair 0%, HT1080 IDH1KD tx 13%, TDP1 cell noCPT -7% and HT1080NT lethal -6%.
For COc1ccc(-c2noc(CCC(=O)N3CCN(c4ccc(F)cc4)CC3)n2)cc1 the results were TDP1 cell CPT -27%, IL-1B inflam inh 23, ELG1 DNA repair 20%, HT1080 IDH1KD tx 6%, TDP1 cell noCPT -15% and HT1080NT lethal 3%.
Screening CC1CCCCN1C(=O)Cn1ncc2c3ccccc3n(Cc3ccccc3F)c2c1=O (stereo not given) returned TDP1 cell CPT 9.2µM* and TDP1 cell noCPT 9.2µM*.
Screening Cc1ccsc1/C=N/NC(=O)c1ccc2ccccc2c1 returned TDP1 cell CPT 15µM*, IL-1B inflam inh -9, ELG1 DNA repair inconclusive, HT1080 IDH1KD tx inconclusive, TDP1 cell noCPT 18µM* and HT1080NT lethal inconclusive.
For COCC(=O)Nc1cc(C(=O)N2CCCC(C(N)=O)C2)cc2nc(-c3ccccc3)n(C)c12 (stereo not given) the results were TDP1 cell CPT 1% and TDP1 cell noCPT -11%.
For CCOC(=O)c1csc(Nc2nc3ccc(F)cc3s2)n1 the results were TDP1 cell CPT 21µM*, IL-1B inflam inh 110, ELG1 DNA repair inconclusive, HT1080 IDH1KD tx inconclusive, TDP1 cell noCPT 9.2µM* and HT1080NT lethal -25%.
Screening COc1ccc(OC)c(CCNC(=O)Cn2ccc3cc(S(=O)(=O)N4CCCCC4)ccc32)c1 returned TDP1 cell CPT inconclusive and TDP1 cell noCPT 7.3µM*.
CC(C)C(CCNCc1ccccn1)c1ccc(Cl)cc1 (stereo not given) was read as TDP1 cell CPT inconclusive, ELG1 DNA repair inconclusive, HT1080 IDH1KD tx inconclusive, TDP1 cell noCPT 13µM* and HT1080NT lethal -19%.
C[C@@H]1CCCCCCCCC(=O)OCCN(C(=O)OC(C)(C)C)[C@H](C)CCCCCCCCC(=O)OCCN(C(=O)OC(C)(C)C)[C@H](C)CCCCCCCCC(=O)OCCN1C(=O)OC(C)(C)C was read as TDP1 cell CPT -4%, IL-1B inflam inh 8, ELG1 DNA repair 10%, HT1080 IDH1KD tx 10%, TDP1 cell noCPT -8% and HT1080NT lethal 13%.

Screening data: PubChem BioAssay, National Center for Advancing Translational Sciences (NCATS)
